# Measurements published in publication PMC7862700, “An all-to-all approach to the identification of sequence-specific readers for epigenetic DNA modifications on cytosine”.
# How the values were obtained:
# Experiment in all cases: DAPPL (digital affinity profiling via proximity ligation, sequencing); 10 mM Tris-HCl pH 7.5, 50 mM NaCl, 1 mM DTT, 4% glycerol, room temperature, 30 min; GST-TFs on glutathione beads, 16-mer random dsDNA library, 0.1% formaldehyde crosslink after washing; high values mean tight binding
# HSF1 = HSF1 (Homo sapiens, UniProt Q00613 1-529); conditions: protein: recombinant; tags: N-terminal GST; chain copies: 3; dsDNA, one strand shown
# Chain of HSF1 (Q00613 whole entry, the tested form may be a part): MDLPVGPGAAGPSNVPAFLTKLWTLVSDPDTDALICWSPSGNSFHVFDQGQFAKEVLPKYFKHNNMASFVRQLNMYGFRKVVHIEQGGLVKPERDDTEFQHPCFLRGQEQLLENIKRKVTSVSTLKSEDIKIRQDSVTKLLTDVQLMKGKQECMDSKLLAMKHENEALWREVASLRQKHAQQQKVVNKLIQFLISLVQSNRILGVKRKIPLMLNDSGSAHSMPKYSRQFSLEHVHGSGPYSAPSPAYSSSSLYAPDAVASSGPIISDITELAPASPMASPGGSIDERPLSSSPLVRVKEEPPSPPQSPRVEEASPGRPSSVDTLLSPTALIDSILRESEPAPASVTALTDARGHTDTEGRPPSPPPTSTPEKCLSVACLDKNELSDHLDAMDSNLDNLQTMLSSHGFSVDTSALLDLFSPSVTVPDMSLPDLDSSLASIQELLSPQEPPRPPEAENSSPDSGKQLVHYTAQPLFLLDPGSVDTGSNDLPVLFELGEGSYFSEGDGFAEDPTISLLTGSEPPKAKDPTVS
# In short: (§1)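 In yeast, human transcription factors were expressed with a GST fusion, then pulled down on glutathione beads and given DNA barcodes. Pooled with a tag-only sample, they were exposed to 200 nmole of a 16-mer random double-stranded DNA library (Tris/NaCl/DTT/glycerol buffer, room temperature, 30 min), washed, crosslinked with 0.1% formaldehyde, proximity-ligated using BsaI/T4 ligase for 1 h at 37 °C, PCR-amplified and read on an Illumina NextSeq500. Each hexamer's frequency of reads for a factor, divided by the matching frequency for the tag-only sample, gives the binding signal.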
# SPIC = target: T1, SPIC (Homo sapiens, UniProt Q8N5J4 1-248); conditions: protein: recombinant; tags: N-terminal GST; dsDNA, one strand shown
# T1 sequence: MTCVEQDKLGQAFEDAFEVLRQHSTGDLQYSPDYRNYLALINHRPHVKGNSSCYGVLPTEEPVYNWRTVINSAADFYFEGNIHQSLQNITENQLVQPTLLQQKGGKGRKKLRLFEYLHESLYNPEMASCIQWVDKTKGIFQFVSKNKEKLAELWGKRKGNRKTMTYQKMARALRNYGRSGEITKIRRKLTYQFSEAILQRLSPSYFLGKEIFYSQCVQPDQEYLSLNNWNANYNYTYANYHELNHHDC
# In short: as §1
# ELK4 = target: T2, ELK4 (Homo sapiens, UniProt P28324-2 1-405); conditions: protein: recombinant; tags: N-terminal GST; dsDNA, one strand shown
# T2 sequence: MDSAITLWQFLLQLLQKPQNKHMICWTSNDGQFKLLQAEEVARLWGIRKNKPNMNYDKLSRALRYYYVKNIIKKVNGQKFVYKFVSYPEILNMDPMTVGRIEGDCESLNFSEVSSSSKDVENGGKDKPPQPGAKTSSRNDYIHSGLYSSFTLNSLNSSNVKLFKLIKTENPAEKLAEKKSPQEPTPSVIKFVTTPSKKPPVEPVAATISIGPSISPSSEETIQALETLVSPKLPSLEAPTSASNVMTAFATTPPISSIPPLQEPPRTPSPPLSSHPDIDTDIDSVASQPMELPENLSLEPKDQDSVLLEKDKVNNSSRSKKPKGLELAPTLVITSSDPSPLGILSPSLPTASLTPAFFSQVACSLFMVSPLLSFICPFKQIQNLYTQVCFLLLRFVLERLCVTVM
# In short: as §1
# ELF3 = target: T3, ELF3 (Homo sapiens, UniProt P78545 1-371); conditions: protein: recombinant; tags: N-terminal GST; dsDNA, one strand shown
# T3 sequence: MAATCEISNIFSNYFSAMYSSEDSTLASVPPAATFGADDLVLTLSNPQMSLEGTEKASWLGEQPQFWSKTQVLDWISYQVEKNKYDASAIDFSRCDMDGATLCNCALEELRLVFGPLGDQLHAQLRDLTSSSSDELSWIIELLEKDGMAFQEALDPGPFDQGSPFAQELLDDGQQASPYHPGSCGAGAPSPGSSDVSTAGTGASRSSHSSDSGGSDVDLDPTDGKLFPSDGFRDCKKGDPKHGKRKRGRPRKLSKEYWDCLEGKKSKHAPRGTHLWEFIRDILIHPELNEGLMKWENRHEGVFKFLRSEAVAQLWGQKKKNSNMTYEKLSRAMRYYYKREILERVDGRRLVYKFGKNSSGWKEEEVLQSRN
# In short: as §1
# CRX = CRX (Homo sapiens, UniProt O43186 1-299); conditions: protein: recombinant; tags: N-terminal GST; dsDNA, one strand shown
# Chain of CRX (O43186 whole entry): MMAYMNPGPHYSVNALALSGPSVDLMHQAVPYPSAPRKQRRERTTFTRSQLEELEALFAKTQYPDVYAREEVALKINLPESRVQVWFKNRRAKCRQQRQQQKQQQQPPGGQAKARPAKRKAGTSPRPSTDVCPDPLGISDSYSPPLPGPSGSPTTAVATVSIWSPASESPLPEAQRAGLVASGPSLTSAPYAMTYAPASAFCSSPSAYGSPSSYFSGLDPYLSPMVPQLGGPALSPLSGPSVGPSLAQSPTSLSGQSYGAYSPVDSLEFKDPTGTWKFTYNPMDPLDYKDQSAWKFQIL
# In short: as §1
# ERF = target: T4, ERF (Homo sapiens, UniProt P50548 1-548); conditions: protein: recombinant; tags: N-terminal GST; dsDNA, one strand shown
# T4 sequence: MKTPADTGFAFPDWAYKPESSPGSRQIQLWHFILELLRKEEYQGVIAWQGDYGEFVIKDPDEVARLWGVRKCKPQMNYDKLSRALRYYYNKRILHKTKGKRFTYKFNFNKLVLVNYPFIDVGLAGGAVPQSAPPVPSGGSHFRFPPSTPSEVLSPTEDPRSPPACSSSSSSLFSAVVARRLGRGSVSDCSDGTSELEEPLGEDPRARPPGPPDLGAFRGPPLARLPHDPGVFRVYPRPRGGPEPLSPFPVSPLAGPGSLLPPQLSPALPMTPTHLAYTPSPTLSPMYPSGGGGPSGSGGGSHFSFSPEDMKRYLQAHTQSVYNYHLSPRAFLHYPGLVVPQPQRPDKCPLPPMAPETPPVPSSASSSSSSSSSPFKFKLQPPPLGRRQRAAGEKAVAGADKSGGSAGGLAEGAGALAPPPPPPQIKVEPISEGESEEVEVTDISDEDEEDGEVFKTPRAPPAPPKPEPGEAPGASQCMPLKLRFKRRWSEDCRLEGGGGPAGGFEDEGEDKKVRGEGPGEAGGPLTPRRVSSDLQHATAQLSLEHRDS
# In short: as §1
# ETV3L = target: T5, ETV3L (Homo sapiens, UniProt Q6ZN32 1-361); conditions: protein: recombinant; tags: N-terminal GST; dsDNA, one strand shown
# T5 sequence: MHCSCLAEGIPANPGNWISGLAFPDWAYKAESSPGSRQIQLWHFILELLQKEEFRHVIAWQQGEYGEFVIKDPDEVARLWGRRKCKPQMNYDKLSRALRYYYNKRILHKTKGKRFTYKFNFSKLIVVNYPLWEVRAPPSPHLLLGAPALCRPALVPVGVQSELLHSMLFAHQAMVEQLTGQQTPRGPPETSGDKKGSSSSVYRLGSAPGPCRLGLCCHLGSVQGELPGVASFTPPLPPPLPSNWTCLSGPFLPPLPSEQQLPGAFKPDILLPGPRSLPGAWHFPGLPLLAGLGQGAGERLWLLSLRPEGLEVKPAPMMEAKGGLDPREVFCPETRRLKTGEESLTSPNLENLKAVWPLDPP
# In short: as §1
# ETS2 = target: T6, ETS2 (Homo sapiens, UniProt P15036 1-469); conditions: protein: recombinant; tags: N-terminal GST; dsDNA, one strand shown
# T6 sequence: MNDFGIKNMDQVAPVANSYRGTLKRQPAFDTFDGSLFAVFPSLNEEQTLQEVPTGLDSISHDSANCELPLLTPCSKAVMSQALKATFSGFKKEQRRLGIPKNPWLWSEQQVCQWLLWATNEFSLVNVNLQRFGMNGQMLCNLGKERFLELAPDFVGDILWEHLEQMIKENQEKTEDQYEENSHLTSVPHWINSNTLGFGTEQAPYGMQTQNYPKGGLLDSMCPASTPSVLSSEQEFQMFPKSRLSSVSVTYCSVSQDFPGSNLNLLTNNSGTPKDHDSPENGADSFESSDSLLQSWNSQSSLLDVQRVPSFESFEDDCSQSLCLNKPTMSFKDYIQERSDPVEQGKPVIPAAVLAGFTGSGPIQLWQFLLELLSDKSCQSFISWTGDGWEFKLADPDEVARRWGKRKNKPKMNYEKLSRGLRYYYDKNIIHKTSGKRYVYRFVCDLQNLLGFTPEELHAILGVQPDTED
# In short: as §1
# SPDEF = target: T7, SPDEF (Homo sapiens, UniProt O95238 1-335); conditions: protein: recombinant; tags: N-terminal GST; dsDNA, one strand shown
# T7 sequence: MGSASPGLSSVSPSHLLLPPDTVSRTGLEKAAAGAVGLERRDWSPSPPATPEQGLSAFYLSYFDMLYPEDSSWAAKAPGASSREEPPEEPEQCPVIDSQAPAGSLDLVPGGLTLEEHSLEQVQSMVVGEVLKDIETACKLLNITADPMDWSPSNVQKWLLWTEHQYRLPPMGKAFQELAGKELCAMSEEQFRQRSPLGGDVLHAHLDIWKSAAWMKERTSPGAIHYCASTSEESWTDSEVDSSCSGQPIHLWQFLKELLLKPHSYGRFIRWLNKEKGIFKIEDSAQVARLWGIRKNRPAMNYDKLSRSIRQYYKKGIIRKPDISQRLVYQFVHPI
# In short: as §1
# ELK1 = target: T8, ELK1 (Homo sapiens, UniProt P19419 1-428); conditions: protein: recombinant; tags: N-terminal GST; dsDNA, one strand shown
# T8 sequence: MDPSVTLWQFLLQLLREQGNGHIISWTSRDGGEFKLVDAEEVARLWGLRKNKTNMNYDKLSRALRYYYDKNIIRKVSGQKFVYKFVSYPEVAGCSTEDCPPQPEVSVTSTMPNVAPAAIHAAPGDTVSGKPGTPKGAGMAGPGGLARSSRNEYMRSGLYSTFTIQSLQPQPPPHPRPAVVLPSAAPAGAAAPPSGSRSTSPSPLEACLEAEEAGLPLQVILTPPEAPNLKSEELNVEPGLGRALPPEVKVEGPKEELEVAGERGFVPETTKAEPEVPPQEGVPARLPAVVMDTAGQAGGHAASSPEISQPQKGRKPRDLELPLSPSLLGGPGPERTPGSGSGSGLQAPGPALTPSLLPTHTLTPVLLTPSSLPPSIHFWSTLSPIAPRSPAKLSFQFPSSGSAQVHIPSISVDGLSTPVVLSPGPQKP
# In short: as §1
# GABPA = target: T9, GABPA (Homo sapiens, UniProt Q06546 1-454); conditions: protein: recombinant; tags: N-terminal GST; dsDNA, one strand shown
# T9 sequence: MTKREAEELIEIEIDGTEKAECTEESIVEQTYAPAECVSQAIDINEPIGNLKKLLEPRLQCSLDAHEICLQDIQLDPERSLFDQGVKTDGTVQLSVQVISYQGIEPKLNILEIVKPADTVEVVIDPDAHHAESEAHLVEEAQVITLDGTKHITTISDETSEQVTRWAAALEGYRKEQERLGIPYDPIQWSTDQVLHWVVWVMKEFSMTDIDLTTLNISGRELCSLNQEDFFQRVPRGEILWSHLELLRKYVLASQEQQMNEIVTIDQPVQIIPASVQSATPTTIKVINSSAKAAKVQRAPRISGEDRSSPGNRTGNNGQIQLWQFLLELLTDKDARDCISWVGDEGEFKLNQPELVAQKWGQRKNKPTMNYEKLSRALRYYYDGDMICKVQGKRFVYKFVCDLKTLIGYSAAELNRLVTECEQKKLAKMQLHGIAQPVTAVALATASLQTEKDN
# In short: as §1
# ERG = target: T10, ERG (Homo sapiens, UniProt P11308 1-479); conditions: protein: recombinant; tags: N-terminal GST; dsDNA, one strand shown
# T10 sequence: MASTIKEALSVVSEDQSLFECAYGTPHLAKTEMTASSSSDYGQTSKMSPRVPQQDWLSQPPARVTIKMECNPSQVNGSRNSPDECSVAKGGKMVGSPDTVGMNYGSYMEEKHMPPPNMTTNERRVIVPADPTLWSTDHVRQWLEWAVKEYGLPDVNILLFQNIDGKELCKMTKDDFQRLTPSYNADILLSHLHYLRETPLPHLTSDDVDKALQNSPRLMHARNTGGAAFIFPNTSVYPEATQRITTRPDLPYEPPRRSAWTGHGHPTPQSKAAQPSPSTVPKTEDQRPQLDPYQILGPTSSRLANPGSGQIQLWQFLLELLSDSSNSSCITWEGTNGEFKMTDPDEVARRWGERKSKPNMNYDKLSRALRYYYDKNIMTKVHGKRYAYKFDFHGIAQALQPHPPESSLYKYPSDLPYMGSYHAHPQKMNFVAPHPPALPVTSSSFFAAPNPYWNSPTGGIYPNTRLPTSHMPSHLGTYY
# In short: as §1
# ELF1 = ELF1 (Homo sapiens, UniProt P32519 1-619); conditions: protein: recombinant; tags: N-terminal GST; dsDNA, one strand shown
# Chain of ELF1 (P32519 whole entry): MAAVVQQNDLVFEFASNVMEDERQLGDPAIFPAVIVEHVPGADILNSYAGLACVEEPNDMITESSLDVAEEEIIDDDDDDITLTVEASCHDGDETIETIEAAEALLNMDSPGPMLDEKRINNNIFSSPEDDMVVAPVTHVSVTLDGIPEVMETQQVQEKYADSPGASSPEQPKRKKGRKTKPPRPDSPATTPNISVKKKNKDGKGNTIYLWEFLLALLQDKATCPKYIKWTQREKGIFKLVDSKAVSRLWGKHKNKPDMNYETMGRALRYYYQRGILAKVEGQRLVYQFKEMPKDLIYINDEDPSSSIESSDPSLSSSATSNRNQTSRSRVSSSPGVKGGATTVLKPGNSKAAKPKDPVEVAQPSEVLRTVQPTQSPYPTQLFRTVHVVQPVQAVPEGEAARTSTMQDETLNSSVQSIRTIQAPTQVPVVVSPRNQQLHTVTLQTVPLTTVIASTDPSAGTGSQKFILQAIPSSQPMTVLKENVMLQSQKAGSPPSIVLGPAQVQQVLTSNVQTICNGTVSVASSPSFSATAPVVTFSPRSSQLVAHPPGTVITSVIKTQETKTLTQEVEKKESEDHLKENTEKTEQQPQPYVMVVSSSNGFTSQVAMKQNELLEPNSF
# In short: as §1
# EHF = target: T11, EHF (Homo sapiens, UniProt Q9NZC4 1-300); conditions: protein: recombinant; tags: N-terminal GST; dsDNA, one strand shown
# T11 sequence: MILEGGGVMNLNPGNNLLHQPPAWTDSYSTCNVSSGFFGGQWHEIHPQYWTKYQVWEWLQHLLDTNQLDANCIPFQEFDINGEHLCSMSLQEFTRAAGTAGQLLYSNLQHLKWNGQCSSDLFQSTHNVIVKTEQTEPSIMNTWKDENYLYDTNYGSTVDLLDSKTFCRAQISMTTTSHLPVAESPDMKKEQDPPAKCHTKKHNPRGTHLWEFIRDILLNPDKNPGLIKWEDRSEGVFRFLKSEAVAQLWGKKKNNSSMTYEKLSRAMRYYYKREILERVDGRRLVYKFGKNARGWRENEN
# In short: as §1
Sequence,binding signal (HSF1),binding signal (SPIC),binding signal (ELK4),binding signal (ELF3),binding signal (CRX),binding signal (ERF),binding signal (ETV3L),binding signal (ETS2),binding signal (SPDEF),binding signal (ELK1),binding signal (GABPA),binding signal (ERG),binding signal (ELF1),binding signal (EHF)
GTAGAT,"1 fold enrichment (6-mer frequency, TF over GST control)","1.16 fold enrichment (6-mer frequency, TF over GST control)","1.01 fold enrichment (6-mer frequency, TF over GST control)","1.01 fold enrichment (6-mer frequency, TF over GST control)","1.07 fold enrichment (6-mer frequency, TF over GST control)","1.06 fold enrichment (6-mer frequency, TF over GST control)","1.09 fold enrichment (6-mer frequency, TF over GST control)","1.02 fold enrichment (6-mer frequency, TF over GST control)","1.04 fold enrichment (6-mer frequency, TF over GST control)",–,–,–,–,–
ACTAGA,"2.1 fold enrichment (6-mer frequency, TF over GST control)","1.03 fold enrichment (6-mer frequency, TF over GST control)",–,–,"1.16 fold enrichment (6-mer frequency, TF over GST control)","1.05 fold enrichment (6-mer frequency, TF over GST control)",–,–,–,"1.02 fold enrichment (6-mer frequency, TF over GST control)","1.01 fold enrichment (6-mer frequency, TF over GST control)","1 fold enrichment (6-mer frequency, TF over GST control)","1.02 fold enrichment (6-mer frequency, TF over GST control)","1.01 fold enrichment (6-mer frequency, TF over GST control)"
